Data taken from PubChem BioAssay (NCI).
The panel holds about 83,000 compounds, 20% with a hit somewhere; the sample as a whole holds those more often.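 Interpretation: 100, growth as untreated; towards 0, rising growth inhibition; 0, no net growth; 0 to -100, cell death. Compounds scoring below 10 were considered active.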 Active and inactive are the calls of the source.

tested on: SF-295 CNS; experiment: NCI-60 one-dose screen, 48 h (100 = growth as untreated, 0 = no growth, -100 = all killed); conditions: 10 µM unless noted

| Structure (SMILES) | growth |
| --- | --- |
| O=C(/C=C/c1ccc2ccccc2c1)Nc1ncc(Cc2ccccc2)s1 | 36.8% (inactive) |
| O=C1c2cc3c(cc2-c2c1c1ccc(F)cc1c(=O)n2CCCN1CCOCC1)OCO3 | 21.7% (inactive) |
| C=C1CC[C@@H](C(=O)OC)Cc2nc(C)ccc21 | 98.4% (inactive) |
| CCN1CCN(C(=O)[C@]23CCC(C)(C)C[C@@H]2C2=CC[C@@H]4[C@@]5(C)C/C(=C/c6cccnc6)C(=O)C(C)(C)[C@@H]5CC[C@@]4(C)[C@]2(C)CC3)CC1 | 16.7% (inactive) |
| Nc1c(C(=O)Nc2cccc3ccccc23)sc2nc3c(cc12)CCCC3 | 14.6% (inactive) |
| CC(C)(C)c1cc(-n2c(-c3ccc(Cl)cc3)nc3cc(C(=O)Nc4ccc(Cl)cc4)ccc32)n[nH]1 | -2.36% (active) |
| Fc1ccc(Nc2nnc(-c3ccc(Cl)cc3)o2)cc1 | 102% (inactive) |
| O=C1/C(=C\c2ccc(Br)o2)SC(=S)N1CCc1ccc(O)cc1 | 94.9% (inactive) |
| CC(=O)c1c(C)[nH]c(-c2nc3ccc(N4CCN(C)CC4)cc3[nH]2)c1-c1ccc2c(c1)OCCO2 | 44.4% (inactive) |
| COc1ccc2[nH]c(-c3ccc(Cl)cc3)cc(=O)c2c1 | 97% (inactive) |
| CCC1C(=O)COC1=O (stereo unspecified) | 97.9% (inactive) |
| COc1ccc(O)c(-c2cc(-c3ccc(Cl)cc3)c(C#N)c(=O)[nH]2)c1 | 61.5% (inactive) |
| C=C(C)[C@@H]1CC[C@]2(C)[C@H](CC[C@@H]3[C@H]4[C@H]5OC[C@@]4(CCC5(C)C)CC[C@]32C)[C@@]1(C)CCCN | -4.38% (active) |
| CN1CCN(CCOc2ccc(-c3cnc4c(-c5cccc(F)c5)cnn4c3)cc2)CC1 | 79.6% (inactive) |
| Cc1cc(N(CCNc2ccnc3cc(Cl)ccc23)Cc2ccco2)nc(Cl)n1 | -75% (active) |
| COc1ccc(CCN2C(=O)C(C)(C)SC2=S)cc1OC | 96.8% (inactive) |
| Cc1cc2nc3c4cc(O)ccc4n(CCN(C)C)c3nc2cc1C | -19.8% (active) |
| CCCCC(=O)OC1CCCCC1C (stereo unspecified) | 97% (inactive) |
| COc1ccc2c(c1)c(-c1nc(-c3c[nH]c4ncccc34)cs1)cn2CCCN1CCCCC1 | 68.2% (inactive) |

| Structure (SMILES) | growth |
| --- | --- |
| CC(=O)c1c(C)[nH]c(-c2nc3ccc(N4CCN(C)CC4)cc3[nH]2)c1-c1ccc(OCC2CCOCC2)cc1 | 43.3% (inactive) |
| Cc1nc([P+](c2ccccc2)(c2ccccc2)c2ccccc2)c(Sc2sc(-c3ccccc3)nc2[P+](c2ccccc2)(c2ccccc2)c2ccccc2)o1 | 1.87% (active) |
| NNC(=O)c1nc2ccccc2[nH]1 | 104% (inactive) |
| O=P(O)(c1ccccc1)c1ccccc1I | 93.7% (inactive) |
| COc1ccc(OC)c(-c2c(C#N)c(-c3ccco3)nc3c2c(-c2ccccc2)nn3-c2ccccc2)c1 | 98.9% (inactive) |
| CNC(=O)c1cc(Oc2ccc3nc(NC(=O)Nc4ccc(Cl)cc4)sc3c2)ccn1 | 66.3% (inactive) |
| Clc1cc(Cl)cc(Nc2ccc3c(OCCCN4CCOCC4)cccc3n2)c1 | 30.6% (inactive) |
| N#CC1=C(N)Oc2c(c(N)nn2-c2ccccc2)C1c1ccc(Cl)cc1Cl (stereo unspecified) | 106% (inactive) |
| CC(C)(C)c1ccc(OCCCCCCCN2CCNCC2)cc1 | 17.3% (inactive) |
| Cc1cc(Cl)nc(N(CCCNc2ccnc3cc(Cl)ccc23)Cc2ccco2)n1 | 20.6% (inactive) |
| CC1(C)NCCC[C@]2(C)[C@H]3CC[C@@H]4[C@H]5[C@H](C(=O)/C=C/c6ccccn6)CC[C@]5(CO)CC[C@@]4(C)[C@]3(C)CC[C@@H]12 | 88.8% (inactive) |
| NCCNc1nc(-c2ccccc2)nc2nc(-c3ccccc3)oc12 | 101% (inactive) |
| COc1cnc2c(c1)C(=O)c1c-2n(CCCNC(C)C)c(=O)c2cc([N+](=O)[O-])ccc12 | -76.2% (active) |
| COc1cnc2c(c1)C(=O)c1c-2n(CCCNC2=NCCS2)c(=O)c2cc([N+](=O)[O-])ccc12 | 11.7% (inactive) |
| CCC(c1ccc(OC)cc1)C(CC)c1ccc(O)c(CN2CCCCC2)c1 (stereo unspecified) | 78.9% (inactive) |
| COc1cc2nc(Cl)nc(Nc3cccc(C(=O)/C=C/c4ccccc4)c3)c2cc1OC | 69.5% (inactive) |
| CC1(C)C(=O)/C(=C\c2ccco2)C[C@]2(C)[C@H]3CC[C@@H]4[C@@H](C(=O)/C=C/c5ccco5)CC[C@@]4(C)[C@]3(C)CC[C@@H]12 | 100% (inactive) |
| CCCC1CCCCN1C(=O)OCC(C)C (stereo unspecified) | 94.5% (inactive) |
| Cc1ccc(-c2nn(Cc3cn(-c4cc(C)nc5ccccc45)nn3)c3ncnc(N)c23)cc1 | 66.5% (inactive) |

tested on: SF-539 CNS; experiment: as above; conditions: 10 µM unless noted

| Structure (SMILES) | growth |
| --- | --- |
| O=C(/C=C/c1ccc2ccccc2c1)Nc1ncc(Cc2ccccc2)s1 | 78.2% (inactive) |
| O=C1c2cc3c(cc2-c2c1c1ccc(F)cc1c(=O)n2CCCN1CCOCC1)OCO3 | 11.2% (inactive) |
| C=C1CC[C@@H](C(=O)OC)Cc2nc(C)ccc21 | 99.3% (inactive) |
| CCN1CCN(C(=O)[C@]23CCC(C)(C)C[C@@H]2C2=CC[C@@H]4[C@@]5(C)C/C(=C/c6cccnc6)C(=O)C(C)(C)[C@@H]5CC[C@@]4(C)[C@]2(C)CC3)CC1 | 41.5% (inactive) |
| Nc1c(C(=O)Nc2cccc3ccccc23)sc2nc3c(cc12)CCCC3 | 8.91% (active) |
| CC(C)(C)c1cc(-n2c(-c3ccc(Cl)cc3)nc3cc(C(=O)Nc4ccc(Cl)cc4)ccc32)n[nH]1 | 82.9% (inactive) |
| Fc1ccc(Nc2nnc(-c3ccc(Cl)cc3)o2)cc1 | 103% (inactive) |
| O=C1/C(=C\c2ccc(Br)o2)SC(=S)N1CCc1ccc(O)cc1 | 52.3% (inactive) |
| CC(=O)c1c(C)[nH]c(-c2nc3ccc(N4CCN(C)CC4)cc3[nH]2)c1-c1ccc2c(c1)OCCO2 | 41.7% (inactive) |
| COc1ccc2[nH]c(-c3ccc(Cl)cc3)cc(=O)c2c1 | 99.9% (inactive) |
| CCC1C(=O)COC1=O (stereo unspecified) | 105% (inactive) |
| COc1ccc(O)c(-c2cc(-c3ccc(Cl)cc3)c(C#N)c(=O)[nH]2)c1 | 52.4% (inactive) |
| C=C(C)[C@@H]1CC[C@]2(C)[C@H](CC[C@@H]3[C@H]4[C@H]5OC[C@@]4(CCC5(C)C)CC[C@]32C)[C@@]1(C)CCCN | 87% (inactive) |
| CN1CCN(CCOc2ccc(-c3cnc4c(-c5cccc(F)c5)cnn4c3)cc2)CC1 | 70.6% (inactive) |
| Cc1cc(N(CCNc2ccnc3cc(Cl)ccc23)Cc2ccco2)nc(Cl)n1 | -80.8% (active) |
| COc1ccc(CCN2C(=O)C(C)(C)SC2=S)cc1OC | 105% (inactive) |
| Cc1cc2nc3c4cc(O)ccc4n(CCN(C)C)c3nc2cc1C | -13.1% (active) |
| CCCCC(=O)OC1CCCCC1C (stereo unspecified) | 103% (inactive) |
| COc1ccc2c(c1)c(-c1nc(-c3c[nH]c4ncccc34)cs1)cn2CCCN1CCCCC1 | -63.6% (active) |

| Structure (SMILES) | growth |
| --- | --- |
| CC(=O)c1c(C)[nH]c(-c2nc3ccc(N4CCN(C)CC4)cc3[nH]2)c1-c1ccc(OCC2CCOCC2)cc1 | 40.2% (inactive) |
| Cc1nc([P+](c2ccccc2)(c2ccccc2)c2ccccc2)c(Sc2sc(-c3ccccc3)nc2[P+](c2ccccc2)(c2ccccc2)c2ccccc2)o1 | 22.3% (inactive) |
| NNC(=O)c1nc2ccccc2[nH]1 | 103% (inactive) |
| O=P(O)(c1ccccc1)c1ccccc1I | 101% (inactive) |
| COc1ccc(OC)c(-c2c(C#N)c(-c3ccco3)nc3c2c(-c2ccccc2)nn3-c2ccccc2)c1 | 92.6% (inactive) |
| CNC(=O)c1cc(Oc2ccc3nc(NC(=O)Nc4ccc(Cl)cc4)sc3c2)ccn1 | 83.5% (inactive) |
| Clc1cc(Cl)cc(Nc2ccc3c(OCCCN4CCOCC4)cccc3n2)c1 | 48.1% (inactive) |
| N#CC1=C(N)Oc2c(c(N)nn2-c2ccccc2)C1c1ccc(Cl)cc1Cl (stereo unspecified) | 94.3% (inactive) |
| CC(C)(C)c1ccc(OCCCCCCCN2CCNCC2)cc1 | 67.3% (inactive) |
| Cc1cc(Cl)nc(N(CCCNc2ccnc3cc(Cl)ccc23)Cc2ccco2)n1 | 20.1% (inactive) |
| CC1(C)NCCC[C@]2(C)[C@H]3CC[C@@H]4[C@H]5[C@H](C(=O)/C=C/c6ccccn6)CC[C@]5(CO)CC[C@@]4(C)[C@]3(C)CC[C@@H]12 | 86.1% (inactive) |
| NCCNc1nc(-c2ccccc2)nc2nc(-c3ccccc3)oc12 | 90.4% (inactive) |
| COc1cnc2c(c1)C(=O)c1c-2n(CCCNC(C)C)c(=O)c2cc([N+](=O)[O-])ccc12 | -63% (active) |
| COc1cnc2c(c1)C(=O)c1c-2n(CCCNC2=NCCS2)c(=O)c2cc([N+](=O)[O-])ccc12 | -66.5% (active) |
| CCC(c1ccc(OC)cc1)C(CC)c1ccc(O)c(CN2CCCCC2)c1 (stereo unspecified) | 69.3% (inactive) |
| COc1cc2nc(Cl)nc(Nc3cccc(C(=O)/C=C/c4ccccc4)c3)c2cc1OC | 2.74% (active) |
| CC1(C)C(=O)/C(=C\c2ccco2)C[C@]2(C)[C@H]3CC[C@@H]4[C@@H](C(=O)/C=C/c5ccco5)CC[C@@]4(C)[C@]3(C)CC[C@@H]12 | 97.5% (inactive) |
| CCCC1CCCCN1C(=O)OCC(C)C (stereo unspecified) | 100% (inactive) |
| Cc1ccc(-c2nn(Cc3cn(-c4cc(C)nc5ccccc45)nn3)c3ncnc(N)c23)cc1 | 74.7% (inactive) |
